Results with a measured potency or affinity are listed apart. The source made the active and inactive calls.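 The calls were made as follows: active = increase of the KCNQ2 potassium channel current at -35 mV by at least one tested dose; inactive = no tested dose increases that current.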
Target: Potassium voltage-gated channel subfamily KQT member 2 (Rattus norvegicus) (UniProt O88943)
Test: retigabine-insensitive KCNQ2 potentiators, concentration-response, dose response, cell-based, retigabine-insensitive compounds (AID 2654)
Conditions: KCNQ2-CHO cells, automated patch clamp current potentiation; at 30 µM (top of the series)

Sequence of Potassium voltage-gated channel subfamily KQT member 2 (Rattus norvegicus) (O88943 whole entry, looked up): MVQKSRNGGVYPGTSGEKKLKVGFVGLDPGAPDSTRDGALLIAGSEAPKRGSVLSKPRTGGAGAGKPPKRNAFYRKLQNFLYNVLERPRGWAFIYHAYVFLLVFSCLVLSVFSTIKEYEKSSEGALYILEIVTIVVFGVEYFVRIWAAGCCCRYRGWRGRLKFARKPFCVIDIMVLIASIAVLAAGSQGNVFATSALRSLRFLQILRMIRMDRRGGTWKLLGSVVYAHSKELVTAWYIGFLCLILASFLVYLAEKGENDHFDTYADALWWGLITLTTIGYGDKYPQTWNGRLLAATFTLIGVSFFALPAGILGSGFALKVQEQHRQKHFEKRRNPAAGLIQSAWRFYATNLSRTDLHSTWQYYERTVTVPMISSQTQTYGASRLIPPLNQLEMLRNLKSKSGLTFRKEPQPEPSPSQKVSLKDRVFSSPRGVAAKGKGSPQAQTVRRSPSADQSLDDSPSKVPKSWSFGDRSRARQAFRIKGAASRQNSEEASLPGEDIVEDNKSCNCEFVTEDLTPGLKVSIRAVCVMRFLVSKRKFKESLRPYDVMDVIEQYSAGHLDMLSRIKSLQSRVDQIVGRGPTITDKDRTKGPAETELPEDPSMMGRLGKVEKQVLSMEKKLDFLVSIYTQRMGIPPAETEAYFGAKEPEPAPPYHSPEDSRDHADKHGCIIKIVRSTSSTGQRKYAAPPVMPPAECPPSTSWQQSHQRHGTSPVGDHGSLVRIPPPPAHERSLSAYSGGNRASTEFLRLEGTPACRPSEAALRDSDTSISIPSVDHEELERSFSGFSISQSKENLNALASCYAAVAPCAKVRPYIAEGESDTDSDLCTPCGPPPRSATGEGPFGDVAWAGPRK

SMILES	potentiation
S=C(NCc1ccco1)Nc1cccnc1	7.03 (inactive)
FC(F)(F)c1cccc(NC(=S)Nc2cccnc2)c1	96.9
Cc1c(Cl)cccc1NC(=O)Nc1cccnc1	102
Cc1ccnc(NC(=O)NCc2ccc(Cl)cc2Cl)c1	-3.77 (inactive)
Cc1ccc(Cl)cc1NC(=S)Nc1cccnc1	8.95 (inactive)
O=C(NCC(F)(F)F)Nc1cccnc1	-1.35 (inactive)
O=C(Nc1cccc(F)c1)Nc1nccs1	17.7 (inactive)
Fc1ccc(NC(=S)Nc2cccnc2)c(F)c1F	6.35 (inactive)
Cc1cc(NC(=O)Nc2cccc(F)c2)cnc1Cl	-1.64 (inactive)
S=C(Nc1cccnc1)NC1CCCC1	-2.86 (inactive)
Fc1ccc(NC(=S)Nc2cccnc2)cc1Cl	12.7 (inactive)
S=C(Nc1cccnc1)NC1CCCCCCC1	7.28 (inactive)
S=C(Nc1cccnc1)NC1CCCc2ccccc21 (configuration not stated)	4.07 (inactive)
Cc1ccc(NC(=O)Nc2cccnc2)c(C)c1	36.1 (inactive)
O=C(NCc1ccc(Cl)cc1Cl)Nc1nccs1	12.4 (inactive)
Cc1cc(Cl)ccc1NC(=S)Nc1cccnc1	-3.35 (inactive)
S=C(NCC1CCCCC1)Nc1cccnc1	14.3 (inactive)
O=C(Nc1cccnc1)N1CCOCC1	12.8 (inactive)
O=C(Nc1cccnc1)Nc1cc(Cl)cc(Cl)c1	1.48 (inactive)
S=C(NCc1ccccc1)Nc1cccnc1	-6.69 (inactive)
COc1nccc(NC(=O)Nc2cccc(F)c2)n1	-18.8 (inactive)
Fc1ccc(NC(=S)Nc2cccnc2)c(Cl)c1	10.5 (inactive)
O=C(Nc1cccnc1)Nc1ccc(Cl)c(Cl)c1	5.41 (inactive)
Cc1nc(F)ccc1NC(=O)NCc1ccc(Cl)cc1Cl	0.46 (inactive)
CCOc1ccccc1NC(=O)Nc1cccnc1	-2.96 (inactive)
Cc1ccc(C)c(NC(=O)Nc2cccnc2)c1	4.05 (inactive)
O=C(Nc1cccnc1)Nc1ccc2c(c1)OCCO2	23.4 (inactive)

— PubChem BioAssay AID2654 (Johns Hopkins Ion Channel Center, 2010)
